# Experimental data published in PubChem BioAssay (NCI).
# About 79,000 compounds went through this panel and 15% of them were active in at least one assay; those are over-represented in the sample as a whole. Unmarked numbers belong to inactive results. Active and inactive are the calls of the source. Cut-off read from the data, not from the text of the source: active = growth inhibition above about 70%; inactive = the rest.
# What was measured:
# [1] = NCI Yeast Anticancer Drug Screen. Data for the rad50 strain (AID 155);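 note: 0% = growth of vehicle-only cultures of the same strain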; settings: S. cerevisiae rad50 strain growth inhibition, stronger effect = higher value
# In short: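 Yeast carrying a defined DNA repair defect were exposed to test compounds, and growth was compared with vehicle-treated controls to give percent inhibition.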
# [2] = NCI Yeast Anticancer Drug Screen. Data for the mec2-1 strain (AID 157); settings: S. cerevisiae mec2-1 strain, stronger effect = higher value
# In short: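 Strain: mec2-1 (DNA repair/cell cycle alteration). Compound exposure, then growth measured; inhibition expressed relative to vehicle.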
# [3] = NCI Yeast Anticancer Drug Screen. Data for the sgs1 mgt1 strain (AID 161);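 note: 0% = growth of cultures given vehicle only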; settings: S. cerevisiae sgs1 mgt1 strain, stronger effect = higher value
# In short: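 Mutant yeast exposed to compound; growth scored against vehicle-only wells.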
# [4] = NCI Yeast Anticancer Drug Screen. Data for the cln2 rad14 strain (AID 165);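 note: 0% = growth equal to vehicle treated cultures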; settings: S. cerevisiae cln2 rad14 strain, stronger effect = higher value
# In short: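 Compounds are applied to the cln2 rad14 yeast strain, and growth is then compared with that of vehicle-treated cultures to give inhibition.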
# [5] = NCI Yeast Anticancer Drug Screen. Data for the bub3 strain (AID 167); settings: S. cerevisiae bub3 mutant strain, stronger effect = higher value
# In short: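 Compounds were applied to a genetically altered yeast strain carrying a cell-cycle control defect. Growth inhibition was scored against vehicle-treated controls.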
# [6] = NCI Yeast Anticancer Drug Screen. Data for the mlh1 rad18 strain (AID 175); settings: S. cerevisiae mlh1 rad18 strain growth inhibition, stronger effect = higher value
# In short: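 Read-out is yeast growth inhibition, calculated against vehicle-only controls. The compound was applied to a strain engineered with DNA damage repair alterations.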
# [7] = at 5.0 µM (retest, dose inferred, filed as 0.5)
# [8] = at 50.0 µM (retest, dose inferred, filed as 5.0)
Structure (SMILES),"growth inhibition [1, 7]","growth inhibition [1, 8]",growth inhibition ([1]; at 50.0 µM),"growth inhibition [2, 7]","growth inhibition [2, 8]",growth inhibition ([2]; at 50.0 µM),"growth inhibition [3, 7]","growth inhibition [3, 8]",growth inhibition ([3]; at 50.0 µM),"growth inhibition [4, 7]","growth inhibition [4, 8]",growth inhibition ([4]; at 50.0 µM),"growth inhibition [5, 7]","growth inhibition [5, 8]",growth inhibition ([5]; at 50.0 µM),"growth inhibition [6, 7]","growth inhibition [6, 8]",growth inhibition ([6]; at 50.0 µM)
O=C1c2cccc(O)c2C(=O)c2c(O)cc(CO)cc21,58%,92% (active),87% (active),52%,94% (active),90.3% (active),61%,93% (active),90.5% (active),23%,81% (active),88% (active),54%,91% (active),89.4% (active),82% (active),97% (active),90.8% (active)
Cc1c(C2Cc3ccccc3N2C(=O)/C=C\C(=O)O)c2ccccc2n1C (configuration not stated),33%,32%,74.8% (active),25%,35%,33.4%,39%,34%,40.4%,31%,35%,53.5%,38%,38%,32.6%,42%,35%,22.4%
CCNc1ncnc2c1ncn2Cc1ccco1,-4%,0%,-1.1%,-3%,0%,1.4%,-7%,-3%,4.8%,1%,-6%,71.3% (active),-2%,1%,-4.05%,1%,1%,-2%
O=C(O)c1cc2ccc(Cl)cc2c2c1C(=O)c1cc(Cl)ccc1-2,12%,50%,90.3% (active),0%,33%,57.5%,-2%,35%,82.5% (active),-3%,39%,77.3% (active),-2%,33%,82% (active),-4%,46%,84.5% (active)
CC(=O)Oc1ccc(-c2ccc(Br)cc2)cc1,-1%,92% (active),89.2% (active),-3%,91% (active),97.9% (active),-2%,89% (active),96.4% (active),-11%,93% (active),97.8% (active),20%,94% (active),97.6% (active),-7%,94% (active),98% (active)
C[N+]1(c2ccccc2)C=C(c2ccccc2)SC1=S (configuration not stated),7%,86% (active),67.8%,25%,68%,20.6%,-8%,36%,60.5%,1%,10%,23.4%,13%,67%,54.8%,12%,75% (active),74.8% (active)
CC(=O)N(C(C)=O)C1=C2c3ccccc3N(S(=O)(=O)c3ccccc3)C2n2c(=O)n(-c3ccccc3)c(=O)n2C1 (configuration not stated),11%,64%,69.9%,-5%,46%,46.8%,-1%,66%,75.7% (active),-26%,61%,63.7%,0%,56%,58.6%,-10%,35%,55.7%
O/N=C1/C(=C/c2ccc(Cl)c(Cl)c2)CCCC1C(NO)c1ccc(Cl)c(Cl)c1 (configuration not stated),17%,96% (active),64%,-1%,98% (active),1.9%,2%,96% (active),25.2%,-6%,97% (active),-14.8%,-1%,96% (active),21.6%,1%,97% (active),79% (active)
O=C1CSC(c2ccccc2O)N1c1ccc(-n2c(-c3ccccc3)nc3ccccc3c2=O)cc1 (configuration not stated),2%,78% (active),67.3%,-1%,39%,64.4%,5%,50%,72.5% (active),29%,79% (active),78.5% (active),-13%,56%,74.8% (active),0%,81% (active),75.5% (active)
